Data published in PubChem BioAssay (EPA / NIEHS).
Inconclusive results are not listed. Calls of active or inactive are those of the source. How the source made its calls: active means hit-call score of the fitted dose curve at least 0.9, where 1 is the maximum; inconclusive means response in the unintended direction; inactive means score below 0.9.

Columns and labels:
[1] = molecular target: human Beta-secretase (BACE), BACE1 (gene 23621) (UniProt P56817); assay: NVS_ENZ_hBACE: NovaScreen (NVS) Enzymatic Assay for human Beta-secretase (BACE) (AID 2283140);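 further: hits are inhibitors that reduce fluorescent substrate signal versus DMSO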
human Beta-secretase (BACE), BACE1 (gene 23621), sequence (P56817 whole entry, looked up): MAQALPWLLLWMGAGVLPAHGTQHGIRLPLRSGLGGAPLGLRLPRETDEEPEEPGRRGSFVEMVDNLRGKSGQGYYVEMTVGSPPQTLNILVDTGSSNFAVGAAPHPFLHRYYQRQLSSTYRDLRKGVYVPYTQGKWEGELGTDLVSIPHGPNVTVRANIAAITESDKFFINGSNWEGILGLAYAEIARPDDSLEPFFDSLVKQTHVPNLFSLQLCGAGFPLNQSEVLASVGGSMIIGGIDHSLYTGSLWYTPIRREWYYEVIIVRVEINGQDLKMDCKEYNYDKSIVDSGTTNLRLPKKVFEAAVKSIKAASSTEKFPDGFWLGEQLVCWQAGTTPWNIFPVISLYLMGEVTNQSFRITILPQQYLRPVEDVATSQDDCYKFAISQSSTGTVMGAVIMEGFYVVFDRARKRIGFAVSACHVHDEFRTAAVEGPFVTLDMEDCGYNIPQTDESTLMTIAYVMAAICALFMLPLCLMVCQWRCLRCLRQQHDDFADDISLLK
Summary of the method: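 Cell-free fluorescence-intensity assay of recombinant BACE1 expressed in SF9 cells, read 1 hour after dosing. Loss of signal indicates reduced protease activity, fitted relative to DMSO negative control. Primary screen at 25 uM in duplicate; actives followed in concentration series.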

[2] = molecular target: human Matrix Metalloproteinase-9 (MMP9), MMP9 (gene 4318) (UniProt P14780); assay: NVS_ENZ_hMMP9: NovaScreen (NVS) Enzymatic Assay for human Matrix Metalloproteinase-9 (MMP9) (AID 2283190);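 further: cell-free recombinant MMP9 protease activity read by fluorescent substrate signal; active means inhibition seen as loss of fluorescence signal versus DMSO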
human Matrix Metalloproteinase-9 (MMP9), MMP9 (gene 4318), sequence (P14780 whole entry, looked up): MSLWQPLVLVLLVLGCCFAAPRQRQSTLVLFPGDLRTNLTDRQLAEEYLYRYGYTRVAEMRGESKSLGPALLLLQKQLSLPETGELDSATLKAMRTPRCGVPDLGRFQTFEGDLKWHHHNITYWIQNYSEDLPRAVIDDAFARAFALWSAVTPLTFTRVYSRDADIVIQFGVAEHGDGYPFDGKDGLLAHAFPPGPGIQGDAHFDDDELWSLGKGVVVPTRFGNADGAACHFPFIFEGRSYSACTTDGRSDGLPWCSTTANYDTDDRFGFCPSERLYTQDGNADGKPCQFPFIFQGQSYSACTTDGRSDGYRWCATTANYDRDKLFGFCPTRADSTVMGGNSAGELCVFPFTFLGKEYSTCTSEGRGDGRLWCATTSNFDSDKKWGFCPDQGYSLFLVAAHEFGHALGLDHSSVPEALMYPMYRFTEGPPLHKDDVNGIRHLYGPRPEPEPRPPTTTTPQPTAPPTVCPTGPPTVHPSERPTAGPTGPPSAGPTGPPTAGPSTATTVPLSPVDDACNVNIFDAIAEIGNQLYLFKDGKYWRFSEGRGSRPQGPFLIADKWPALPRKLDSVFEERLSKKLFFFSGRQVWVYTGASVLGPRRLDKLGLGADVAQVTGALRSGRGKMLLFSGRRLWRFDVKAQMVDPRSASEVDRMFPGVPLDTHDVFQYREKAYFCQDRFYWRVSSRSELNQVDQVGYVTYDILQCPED
Summary of the method: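 Extracted enzyme, fluorescent substrate, 1 h post-dose read. Single conc 25 uM in duplicate, then concentration series for actives. Activity = signal loss relative to DMSO negative control.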

[3] = molecular target: human Ephrin type-A Receptor 1 (EphA1), EPHA1 (gene 2041) (UniProt P21709); assay: NVS_ENZ_hEphA1: NovaScreen (NVS) Enzymatic Assay for human Ephrin type-A Receptor 1 (EphA1) (AID 2283158);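 further: activity is signal loss versus DMSO meaning EphA1 kinase inhibition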
human Ephrin type-A Receptor 1 (EphA1), EPHA1 (gene 2041), sequence (P21709 whole entry, looked up): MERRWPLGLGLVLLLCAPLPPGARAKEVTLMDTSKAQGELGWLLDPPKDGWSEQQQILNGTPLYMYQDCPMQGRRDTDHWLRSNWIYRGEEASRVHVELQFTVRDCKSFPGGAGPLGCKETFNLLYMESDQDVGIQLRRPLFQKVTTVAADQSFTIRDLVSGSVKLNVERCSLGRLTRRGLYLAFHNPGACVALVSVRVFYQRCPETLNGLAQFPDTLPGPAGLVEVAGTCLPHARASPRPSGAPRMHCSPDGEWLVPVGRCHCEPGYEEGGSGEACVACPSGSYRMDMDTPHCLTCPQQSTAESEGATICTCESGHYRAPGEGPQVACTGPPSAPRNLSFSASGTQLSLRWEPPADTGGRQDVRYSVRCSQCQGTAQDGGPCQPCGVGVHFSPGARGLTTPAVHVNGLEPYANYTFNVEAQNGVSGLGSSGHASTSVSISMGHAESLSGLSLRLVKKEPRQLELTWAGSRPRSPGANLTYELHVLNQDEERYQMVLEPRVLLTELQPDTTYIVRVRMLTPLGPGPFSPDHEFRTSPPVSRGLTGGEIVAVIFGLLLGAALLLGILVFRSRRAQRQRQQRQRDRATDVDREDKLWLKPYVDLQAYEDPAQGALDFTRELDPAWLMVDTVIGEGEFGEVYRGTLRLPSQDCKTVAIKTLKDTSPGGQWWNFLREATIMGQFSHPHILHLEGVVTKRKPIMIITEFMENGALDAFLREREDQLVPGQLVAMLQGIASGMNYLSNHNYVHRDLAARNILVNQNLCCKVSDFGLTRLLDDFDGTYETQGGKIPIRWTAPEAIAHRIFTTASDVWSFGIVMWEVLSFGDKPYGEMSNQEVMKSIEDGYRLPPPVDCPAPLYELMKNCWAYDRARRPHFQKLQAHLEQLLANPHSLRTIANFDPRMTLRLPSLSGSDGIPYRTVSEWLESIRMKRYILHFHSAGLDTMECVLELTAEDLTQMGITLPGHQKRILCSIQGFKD
Summary of the method: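 Cell-free kinase activity with recombinant protein, 1 hour after dosing; product separated by electrophoretic mobility shift, fluorescence read. Primary screen at 25 uM in duplicate; hits run as concentration-response up to 50 uM, relative to DMSO.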

[4] = molecular target: Cytochrome P450 2C19 (Homo sapiens) (UniProt P33261); assay: NVS_ADME_hCYP2C19: NovaScreen (NVS) CYP450-related Enzyme Activity (ADME) Assay for human CYP2C19 (AID 2283113)
Summary of the method: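 Cell-free recombinant human CYP2C19 from insect cells, fluorescent substrate; activity read by fluorescence intensity 1 h after dosing. Primary screen in duplicate at 10 uM; actives retested in concentration series. Signal loss versus acetonitrile negative control.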

[5] = molecular target: human Phosphodiesterase 10 (PDE10), PDE10A (gene 10846) (UniProt Q9Y233); assay: NVS_ENZ_hPDE10: NovaScreen (NVS) Enzymatic Assay for human Phosphodiesterase 10 (PDE10) (AID 2283195)
human Phosphodiesterase 10 (PDE10), PDE10A (gene 10846), sequence (Q9Y233 whole entry, looked up): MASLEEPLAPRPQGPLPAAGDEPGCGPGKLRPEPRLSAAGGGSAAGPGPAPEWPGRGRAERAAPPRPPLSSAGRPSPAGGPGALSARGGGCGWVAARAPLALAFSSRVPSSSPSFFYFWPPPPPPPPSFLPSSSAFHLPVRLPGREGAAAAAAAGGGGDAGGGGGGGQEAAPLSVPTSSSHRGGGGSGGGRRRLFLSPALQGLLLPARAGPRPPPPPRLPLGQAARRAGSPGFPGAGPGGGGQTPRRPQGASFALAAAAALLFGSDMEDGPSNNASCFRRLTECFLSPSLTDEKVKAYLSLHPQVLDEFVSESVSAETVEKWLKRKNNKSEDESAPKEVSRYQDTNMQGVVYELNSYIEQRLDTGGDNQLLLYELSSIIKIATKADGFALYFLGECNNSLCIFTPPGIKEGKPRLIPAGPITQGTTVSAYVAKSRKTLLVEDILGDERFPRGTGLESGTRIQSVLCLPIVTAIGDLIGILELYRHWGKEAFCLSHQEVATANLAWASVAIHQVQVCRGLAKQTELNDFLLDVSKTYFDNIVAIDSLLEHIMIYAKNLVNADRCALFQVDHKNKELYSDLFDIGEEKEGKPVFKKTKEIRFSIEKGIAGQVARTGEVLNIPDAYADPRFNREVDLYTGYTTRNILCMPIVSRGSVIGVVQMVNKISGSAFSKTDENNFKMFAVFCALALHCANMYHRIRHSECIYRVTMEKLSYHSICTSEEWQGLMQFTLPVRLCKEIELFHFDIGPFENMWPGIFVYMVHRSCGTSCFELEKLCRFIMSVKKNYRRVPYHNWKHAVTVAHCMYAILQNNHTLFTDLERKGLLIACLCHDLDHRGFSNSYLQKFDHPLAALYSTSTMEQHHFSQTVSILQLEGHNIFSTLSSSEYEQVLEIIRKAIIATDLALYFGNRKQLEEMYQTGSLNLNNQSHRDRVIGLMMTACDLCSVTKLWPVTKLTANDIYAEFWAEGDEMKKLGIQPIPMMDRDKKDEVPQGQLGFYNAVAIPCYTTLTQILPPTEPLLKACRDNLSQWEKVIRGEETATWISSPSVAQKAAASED
Summary of the method: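 PDE10A, cell-free; 1 h incubation; fluorescence intensity + electrophoretic mobility shift separating substrate/product; DMSO = baseline; 25 uM duplicate primary, CRC up to 50 uM.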

[6] = molecular target: human Phosphoinositide 3-kinase alpha (PI3Ka), PIK3CA (gene 5290) (UniProt P42336); assay: NVS_ENZ_hPI3Ka: NovaScreen (NVS) Enzymatic Assay for human Phosphoinositide 3-kinase alpha (PI3Ka) (AID 2283196)
human Phosphoinositide 3-kinase alpha (PI3Ka), PIK3CA (gene 5290), sequence (P42336 whole entry, looked up): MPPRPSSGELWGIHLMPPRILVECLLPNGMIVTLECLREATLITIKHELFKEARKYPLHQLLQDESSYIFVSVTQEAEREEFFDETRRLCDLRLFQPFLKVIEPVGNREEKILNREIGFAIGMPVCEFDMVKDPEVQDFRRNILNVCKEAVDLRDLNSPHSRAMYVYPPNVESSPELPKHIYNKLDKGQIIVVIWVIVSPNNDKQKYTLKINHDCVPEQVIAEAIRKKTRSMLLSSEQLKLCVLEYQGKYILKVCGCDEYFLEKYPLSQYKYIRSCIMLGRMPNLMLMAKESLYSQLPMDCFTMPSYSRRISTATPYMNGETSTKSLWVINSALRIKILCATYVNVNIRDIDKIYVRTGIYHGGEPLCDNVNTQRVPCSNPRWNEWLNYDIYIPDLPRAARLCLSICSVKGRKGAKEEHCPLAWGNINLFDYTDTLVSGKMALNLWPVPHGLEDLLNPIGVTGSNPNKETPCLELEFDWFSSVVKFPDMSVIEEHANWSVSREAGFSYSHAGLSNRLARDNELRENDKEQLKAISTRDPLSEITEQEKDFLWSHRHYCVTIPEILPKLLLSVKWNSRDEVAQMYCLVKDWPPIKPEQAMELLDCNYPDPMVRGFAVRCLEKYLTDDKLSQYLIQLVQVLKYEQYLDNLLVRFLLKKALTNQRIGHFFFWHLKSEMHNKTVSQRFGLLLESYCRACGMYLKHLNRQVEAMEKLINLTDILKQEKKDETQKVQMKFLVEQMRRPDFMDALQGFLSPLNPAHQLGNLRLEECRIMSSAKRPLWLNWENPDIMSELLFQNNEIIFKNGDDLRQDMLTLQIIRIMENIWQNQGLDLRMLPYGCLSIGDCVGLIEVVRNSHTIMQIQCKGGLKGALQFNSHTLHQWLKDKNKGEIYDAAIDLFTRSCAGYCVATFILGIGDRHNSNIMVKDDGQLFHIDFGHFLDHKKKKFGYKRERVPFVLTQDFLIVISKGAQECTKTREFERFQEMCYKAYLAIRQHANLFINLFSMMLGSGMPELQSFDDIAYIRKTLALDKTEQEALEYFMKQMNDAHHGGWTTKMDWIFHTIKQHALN
Summary of the method: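 Fluorescence/mobility-shift readout of substrate conversion by recombinant enzyme, 1 h post-dosing. Primary screen in duplicate at 25 uM; actives (e.g. ≥30% inhibition) retested in singleton concentration-response, top concentration 50 uM.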

[7] = molecular target: human Protein Tyrosine Phosphatase Non-receptor Type 6 (PTPN6), PTPN6 (gene 5777) (UniProt P29350); assay: NVS_ENZ_hPTPN6: NovaScreen (NVS) Enzymatic Assay for human Protein Tyrosine Phosphatase Non-receptor Type 6 (PTPN6) (AID 2283210)
human Protein Tyrosine Phosphatase Non-receptor Type 6 (PTPN6), PTPN6 (gene 5777), sequence (P29350 whole entry, looked up): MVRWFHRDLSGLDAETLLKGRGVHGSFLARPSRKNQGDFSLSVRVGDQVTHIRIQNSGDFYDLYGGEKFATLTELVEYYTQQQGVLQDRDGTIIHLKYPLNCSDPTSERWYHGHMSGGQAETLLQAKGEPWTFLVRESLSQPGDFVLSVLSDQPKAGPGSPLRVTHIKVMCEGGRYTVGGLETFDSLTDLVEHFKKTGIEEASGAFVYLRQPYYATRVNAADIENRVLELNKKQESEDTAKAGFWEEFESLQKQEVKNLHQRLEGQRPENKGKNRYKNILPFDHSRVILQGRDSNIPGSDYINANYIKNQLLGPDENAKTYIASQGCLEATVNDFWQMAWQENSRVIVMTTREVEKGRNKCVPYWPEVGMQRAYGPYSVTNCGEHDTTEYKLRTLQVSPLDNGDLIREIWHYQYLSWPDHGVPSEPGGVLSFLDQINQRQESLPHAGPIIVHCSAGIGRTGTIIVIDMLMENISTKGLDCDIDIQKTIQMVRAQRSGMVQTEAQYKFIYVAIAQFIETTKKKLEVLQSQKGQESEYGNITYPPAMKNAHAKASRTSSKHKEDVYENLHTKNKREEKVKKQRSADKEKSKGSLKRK
Description: NVS_ENZ_hPTPN6 is a biochemical, single-readout assay that uses extracted gene-proteins from SF9 in a cell-free assay. Measurements were taken 1.33 hours after chemical dosing in a 384-well plate.NVS_ENZ_hPTPN6 is one of one assay component(s) measured or calculated from the NVS_ENZ_hPTPN6 assay. It is designed to make measurements of enzyme activity, a form of enzyme reporter, as detected with fluorescence intensity signals by Fluorescence and electrophoretic mobility shift technology.Data from the assay component NVS_ENZ_hPTPN6 was analyzed into 1 assay endpoint. This assay endpoint, NVS_ENZ_hPTPN6, was analyzed in the positive analysis fitting direction relative to DMSO as the negative control and baseline of activity. Using a type of enzyme reporter, loss-of-signal activity can be used to understand changes in the enzymatic activity as they relate to the gene PTPN6. Furthermore, this assay endpoint can be referred to as a primary readout, because this assay has produced multiple assay endpoints where this one serves a enzymatic activity function. To generalize the intended target to other relatable targets, this assay endpoint is annotated to the phosphatase intended target family, where the subfamily is non-receptor tyrosine phosphatase. […]

Q: How did the AC50 [1] turn out when `Cc1ccc(Nc2ccc(O)c3c2C(=O)c2ccccc2C3=O)cc1` was run?
A: Its AC50 is 6.25 µM (active).

Q: And the AC50 [2]?
A: Its AC50 is 2.18 µM (active).

Q: `CC1(C)[C@H]2CC[C@]1(C)[C@H](O)C2` was tested. Which outcome [3] did it give?
A: Its outcome is “inactive”.

Q: With `c1ccc2sc(SN(C3CCCCC3)C3CCCCC3)nc2c1` as the molecule, how does the outcome [4] read?
A: The outcome was “inactive”.

Q: Which AC50 [2] does the source give for `CCCCCCCCC` here?
A: The AC50 was 25 µM (active).

Q: `CC(=O)OCc1ccc2c(c1)OCO2` was tested. Which AC50 [3] did it give?
A: Its AC50 is 8.23 µM (active).

Q: What about the outcome [5] of the same molecule?
A: Its outcome is “inactive”.

Q: For `CNC[C@H](O)c1cccc(O)c1`, which AC50 [2] is on record?
A: The AC50 was 10.6 µM (active).

Q: Which outcome [6] does the source give for `CC(=O)/C=C/C1=C(C)CCCC1(C)C` here?
A: The outcome was “inactive”.

Q: With `C#C[C@]1(O)CC[C@H]2[C@@H]3CCC4=Cc5oncc5C[C@]4(C)[C@H]3CC[C@@]21C` as the molecule, how does the outcome [3] read?
A: The outcome was “inactive”.

Q: What about the outcome [5] of the same molecule?
A: The outcome was “inactive”.

Q: And the outcome [6]?
A: Its outcome is “inactive”.

Q: How did the outcome [5] turn out when `CCc1c(C)cc(N)c(CC)c1N` was run?
A: The outcome was “inactive”.

Q: What does the source list for `CC1CCC2CC1C2(C)C` (centres undefined)?
A: AC50 [3]: 21.3 µM (active); outcome [5]: inactive; AC50 [6]: 1.82 µM (active)

Q: What does the source list for `Cc1ccc2ccccc2n1`?
A: outcome [3]: inactive; AC50 [5]: 9.74 µM (active)

Q: Which results are given for `OC1C(O)C(O)C(O)C(O)C1O` (centres undefined)?
A: outcome [3]: inactive; outcome [5]: inactive

Q: How did the outcome [5] turn out when `CC1(C)[C@H](C(=O)OCc2cccc(Oc3ccccc3)c2)[C@@H]1C=C(Cl)Cl` was run?
A: The outcome was “inactive”.

Q: With `CC(=O)OCCOC(C)=O` as the molecule, how does the AC50 [2] read?
A: The AC50 was 14.9 µM (active).

Q: Which outcome [5] does the source give for `CCCCC(CC)COCCC#N` (centres undefined) here?
A: Its outcome is “inactive”.

Q: What about the outcome [6] of the same molecule?
A: The outcome was “inactive”.

Q: `CC1CCC(C(C)CS)CC1S` (centres undefined) was tested. Which AC50 [2] did it give?
A: Its AC50 is 0.997 µM (active).

Q: How did the outcome [7] turn out when `O=C(O)c1ccc([N+](=O)[O-])cc1` was run?
A: Its outcome is “inactive”.

Q: For `O=[N+]([O-])c1cc(C(F)(F)F)ccc1Cl`, which outcome [3] is on record?
A: Its outcome is “inactive”.

Q: And the AC50 [5]?
A: The AC50 was 35 µM (active).

Q: For `OCC(CO)(CO)COCC(CO)(CO)CO`, which outcome [3] is on record?
A: The outcome was “inactive”.

Q: What about the AC50 [5] of the same molecule?
A: The AC50 was 23.1 µM (active).

Q: How did the AC50 [2] turn out when `Clc1ccc(Cl)c(Cl)c1Cl` was run?
A: Its AC50 is 6.22 µM (active).

Q: `COc1cc2ncnc(Nc3cccc(Cl)c3)c2cc1OC` was tested. Which outcome [3] did it give?
A: Its outcome is “inactive”.

Q: What about the AC50 [5] of the same molecule?
A: Its AC50 is 2.52 µM (active).

Q: With `Cc1c(Cl)c(=O)oc2cc(O)ccc12` as the molecule, how does the AC50 [5] read?
A: Its AC50 is 0.582 µM (active).

Q: Which outcome [5] does the source give for `Nc1cc([N+](=O)[O-])ccc1Cl` here?
A: The outcome was “inactive”.

Q: Which outcome [3] does the source give for `COC(=O)OC` here?
A: Its outcome is “inactive”.

Q: What about the outcome [5] of the same molecule?
A: The outcome was “inactive”.

Q: And the outcome [6]?
A: Its outcome is “inactive”.

Q: How did the outcome [5] turn out when `c1ccc2c(c1)c1cccc3ccc4cccc2c4c31` was run?
A: The outcome was “inactive”.
